# Results published in PubChem BioAssay.
# For part of these data: Potency and affinity values are given separately. Activity calls are given as the source filed them.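 The calls were made as follows, unless noted: active = calcium signal cut by more than 3 SD below the full-agonist control yet still positive, in both repeats and the earlier primary screen; inactive = the rest.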
# How the values were obtained:
# [1] = test system: TRPC4 beta (transient receptor potential cation channel C4), mouse; assay: activators of mouse TRPC4 channel, confirmation, cell-based, Fluo4 calcium, HEK293 TRPC4beta/mu-opioid, duplicates, 10 µM (AID 2426;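 active = fluorescence ratio normalized to control raised more than 50% in primary screen plus both repeat runs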;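 as to activation: percent rise of integrated ratio over buffer wells lacking compound which define 0%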); settings: Fluo4 calcium fluorescence, at 10 µM; hits give high values
# [2] = test system: transient receptor potential cation channel C4 beta (TRPC4), mouse; assay: activators of mouse TRPC4 channel, confirmation, cell-based, second round, Fluo4, HEK293 TRPC4beta/mu-opioid, 1 µM (AID 2461;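 active = primary screen active and over 50% activation in each of two duplicate runs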); settings: Fluo4 calcium fluorescence, at 1 µM; hits give high values
# [3] = test system: TRPC4 (transient receptor potential cation channel C4 beta), mouse; assay: positive allosteric modulators of mouse TRPC4, confirmation, cell-based, second round, Fluo-4, HEK293 TRPC4beta/mu-opioid, 1 µM (AID 2554;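 active = primary screen hit whose fluorescence ratio, in both repeats, exceeds the weak agonist control mean by 3 SD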); settings: DAMGO EC20, Fluo-4 calcium flux, at 1 µM; hits give high values
# [4] = test system: TRPC4 beta (transient receptor potential cation channel C4), mouse; assay: positive allosteric modulators of mouse TRPC4, confirmation, cell-based, Fluo-4, HEK293 TRPC4beta/mu-opioid (AID 2555;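 active = primary screen hit whose calcium fluorescence ratio, in both repeats, exceeds the weak agonist control mean by 3 SD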); settings: DAMGO EC20, Fluo-4 calcium flux, at 10 µM; hits give high values
# [5] = biological target: Short transient receptor potential channel 4 (Mus musculus) (UniProt Q9QUQ5); assay: inhibitors of mouse TRPC4 channel, confirmation, cell-based, Fluo4, HEK293 TRPC4beta/mu-opioid (AID 2636); settings: DAMGO, Fluo4 calcium flux, at 10 µM; hits give high values
# Chain of Short transient receptor potential channel 4 (Mus musculus) (Q9QUQ5 whole entry, looked up): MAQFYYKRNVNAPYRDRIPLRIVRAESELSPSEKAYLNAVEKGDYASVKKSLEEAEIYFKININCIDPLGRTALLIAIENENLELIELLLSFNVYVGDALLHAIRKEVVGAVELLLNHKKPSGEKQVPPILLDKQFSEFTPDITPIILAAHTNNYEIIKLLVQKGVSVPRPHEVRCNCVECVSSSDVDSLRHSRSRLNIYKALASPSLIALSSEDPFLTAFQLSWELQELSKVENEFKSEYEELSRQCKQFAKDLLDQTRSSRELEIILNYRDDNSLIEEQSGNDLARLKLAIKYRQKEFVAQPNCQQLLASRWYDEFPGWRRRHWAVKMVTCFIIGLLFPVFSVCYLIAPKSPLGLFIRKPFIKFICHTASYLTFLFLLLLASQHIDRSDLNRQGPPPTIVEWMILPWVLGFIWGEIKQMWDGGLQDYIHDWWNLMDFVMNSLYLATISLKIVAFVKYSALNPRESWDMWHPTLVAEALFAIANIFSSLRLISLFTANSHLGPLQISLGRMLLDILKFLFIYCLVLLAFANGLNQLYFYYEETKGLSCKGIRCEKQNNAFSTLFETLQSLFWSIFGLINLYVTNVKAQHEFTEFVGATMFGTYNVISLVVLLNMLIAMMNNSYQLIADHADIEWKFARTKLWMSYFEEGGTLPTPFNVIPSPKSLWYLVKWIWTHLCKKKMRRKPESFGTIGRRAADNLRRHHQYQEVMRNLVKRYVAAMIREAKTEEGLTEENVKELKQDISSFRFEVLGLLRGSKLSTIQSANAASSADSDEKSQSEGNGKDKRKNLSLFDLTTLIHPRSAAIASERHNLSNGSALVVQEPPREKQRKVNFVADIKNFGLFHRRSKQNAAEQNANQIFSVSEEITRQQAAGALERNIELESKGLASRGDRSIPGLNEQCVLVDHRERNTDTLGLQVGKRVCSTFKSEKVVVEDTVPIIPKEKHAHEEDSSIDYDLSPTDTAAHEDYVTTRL
# [6] = biological target: Short transient receptor potential channel 4 (Mus musculus) (UniProt Q9QUQ5); assay: inhibitors of mouse TRPC4 channel, confirmation, cell-based, second round, Fluo4, HEK293 TRPC4beta/mu-opioid, 1 µM (AID 2637;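 active = calcium signal ratio cut to more than 3 SD under the fully stimulated control mean yet still positive, in both repeats and the primary screen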); settings: Fluo4 calcium flux, DAMGO, at 1 µM; hits give high values
# [7] = biological target: Short transient receptor potential channel 4 (Mus musculus) (UniProt Q9QUQ5); assay: mouse TRPC4 channel activators, dose response, cell-based, HEK293 TRPC4/mu-opioid, Fluo-4 calcium (AID 434937;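 active = primary screen activator hit with a dose response curve and TRPC4 channel activation at any tested dose; inactive = no activation, no dose response, or not a primary hit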)
# [8] = biological target: Short transient receptor potential channel 4 (Mus musculus) (UniProt Q9QUQ5); assay: TRPC4 positive allosteric modulators, dose response, cell-based, HEK293 TRPC4/mu-opioid, Fluo-4 calcium, EC20 DAMGO (AID 434941;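 active = earlier screen potentiator hit that boosts the TRPC4 ion channel at some dose, with a dose response; inactive = no potentiation, no dose response, or not a prior hit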;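 also: calcium entry triggered by an EC20 dose of DAMGO at the co-expressed mu-opioid receptor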)
# [9] = biological target: Short transient receptor potential channel 4 (Mus musculus) (UniProt Q9QUQ5); assay: mouse TRPC4 channel inhibitors, dose response, cell-based, HEK293 TRPC4/mu-opioid, Fluo-4 calcium (AID 434942;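 active = primary screen inhibitor hit that blocks the TRPC4 channel at some tested dose, yielding a dose curve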)
# [10] = biological target: Short transient receptor potential channel 6 (Mus musculus) (UniProt Q61143); assay: inhibition of mouse TRPC6 channel, confirmation, selectivity assay for TRPC4 inhibitor project, cell-based, HEK293, membrane potential dye, duplicate (AID 434948;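 active = active in primary screen and both duplicates, each dropping signal beyond three positive-control SD with fluorescence still positive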); settings: HEK293 TRPC6, membrane potential dye fluorescence, at 10 µM, stimulated with maximal-effect acetylcholine; hits give high values
# Chain of Short transient receptor potential channel 6 (Mus musculus) (Q61143 whole entry, looked up): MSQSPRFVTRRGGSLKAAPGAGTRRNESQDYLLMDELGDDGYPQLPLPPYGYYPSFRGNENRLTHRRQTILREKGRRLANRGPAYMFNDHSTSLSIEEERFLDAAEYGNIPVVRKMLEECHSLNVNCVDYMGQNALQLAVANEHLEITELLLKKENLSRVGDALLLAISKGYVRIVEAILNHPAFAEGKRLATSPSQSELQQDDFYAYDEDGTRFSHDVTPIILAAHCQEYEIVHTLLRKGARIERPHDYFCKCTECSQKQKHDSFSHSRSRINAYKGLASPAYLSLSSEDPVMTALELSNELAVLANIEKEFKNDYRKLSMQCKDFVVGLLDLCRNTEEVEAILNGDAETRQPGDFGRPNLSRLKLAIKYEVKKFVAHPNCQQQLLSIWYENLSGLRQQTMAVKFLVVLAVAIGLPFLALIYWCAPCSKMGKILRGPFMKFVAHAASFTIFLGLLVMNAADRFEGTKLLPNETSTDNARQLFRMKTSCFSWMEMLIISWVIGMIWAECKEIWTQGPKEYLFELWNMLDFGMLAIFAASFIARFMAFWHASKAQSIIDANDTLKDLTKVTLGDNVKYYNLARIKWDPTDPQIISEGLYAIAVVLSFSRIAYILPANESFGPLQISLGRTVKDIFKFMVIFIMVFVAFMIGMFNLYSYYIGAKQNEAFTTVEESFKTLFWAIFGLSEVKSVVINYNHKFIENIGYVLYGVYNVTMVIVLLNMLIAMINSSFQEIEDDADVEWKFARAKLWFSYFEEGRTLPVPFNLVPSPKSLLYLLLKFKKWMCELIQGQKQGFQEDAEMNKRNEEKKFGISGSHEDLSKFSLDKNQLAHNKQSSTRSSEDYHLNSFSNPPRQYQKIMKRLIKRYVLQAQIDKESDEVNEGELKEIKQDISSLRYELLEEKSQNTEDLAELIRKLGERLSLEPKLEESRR
# [11] = biological target: Short transient receptor potential channel 6 (Mus musculus) (UniProt Q61143); assay: activation of mouse TRPC6 channel, confirmation, selectivity assay for TRPC4 activator project, cell-based, HEK293, membrane potential dye, duplicate (AID 434950;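 active = membrane potential signal rise above negative control mean plus 3 SD in both duplicates, also active in the earlier TRPC4 screen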;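 as to activation: 0% = buffer only wells and 100% = acetylcholine maximal-effect wells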); settings: HEK293 TRPC6, membrane potential fluorescence, at 10 µM; hits give high values
# [12] = biological target: Short transient receptor potential channel 6 (Mus musculus) (UniProt Q61143); assay: TRPC6 potentiation by TRPC4 potentiator hits, confirmation, selectivity assay for TRPC4 potentiator project, HEK293 cells, membrane potential dye, duplicate (AID 434952;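 active = compound raising the membrane signal above positive-control mean plus 3 SD in both repeats, and a primary screen hit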); settings: HEK293 TRPC6, membrane potential dye fluorescence, at 10 µM, maximal acetylcholine added after compound; hits give high values
# [13] = biological target: Short transient receptor potential channel 4 (Mus musculus) (UniProt Q9QUQ5); assay: calcium flux activators in TRPC4/5HT1a cells, counter-screen for TRPC4 activator project, cell-based, second counter screen, HEK293 TRPC4/5HT1a, Fluo-4 (AID 434977;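 active = calcium signal rise above buffer-control mean plus 5 SD in both duplicates, and also a hit in the primary screen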;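 as to activation: plate controls were assay buffer for no effect and maximal serotonin response for full effect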); settings: Fluo-4 calcium flux, at 10 µM; hits give high values
# [14] = calcium flux inhibitors in TRPC4/5HT1a cells, confirmation, counter-screen for TRPC4 inhibitor project, cell-based, second counter screen, HEK293 TRPC4/5HT1a, Fluo-4 (AID 434978;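 active = primary screen active whose calcium signal fell more than 3 SD beyond the full-serotonin control mean in both duplicate plates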;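 as to outcome: serotonin given first at submaximal then at maximal dose after compound preincubation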); settings: Fluo-4 calcium flux, at 10 µM, serotonin added to trigger calcium flux; hits give high values
# [15] = test system: TRPC4 (mouse), co-expressed with 5HT1a in HEK293; assay: calcium flux potentiators in TRPC4/5HT1a cells, confirmation, counter-screen for TRPC4 potentiator project, cell-based, second counter screen, HEK293 TRPC4/5HT1a, Fluo-4 (AID 434979;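 active = signal rise over 3 SD above mean of control wells given weak agonist, in both repeats and first screen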); settings: Fluo-4 calcium flux, at 10 µM, serotonin added at its EC20 dose; hits give high values
# [16] = calcium flux activation in mu-opioid HEK293 cells, confirmation, counter-screen for TRPC4 activator project, cell-based, HEK293 mu-opioid receptor line (AID 449723;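 active = hit in primary screen, with calcium signal over 5 SD above buffer well mean in both duplicates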;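 also: counter screen cells carry the mu-opioid receptor alone and lack TRPC4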); settings: Fluo-4 calcium fluorescence, at 10 µM; hits give high values
# [17] = calcium flux enhancement in mu-opioid HEK293 cells, confirmation, counter-screen for TRPC4 allosteric potentiator project, cell-based, HEK293 mu-opioid receptor line (AID 449724;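 active = calcium signal rise more than 3 SD above the low-dose agonist control mean, in both duplicate plates and the primary screen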); settings: Fluo-4 calcium flux, at 10 µM, compound added before EC20 DAMGO stimulus; hits give high values
smiles,measurement,setting,value
Cc1cc(C)nc(Nc2nc(=O)c3ccccc3s2)n1,outcome,[1],inactive
same,outcome,[2],inactive
same,potentiation,[3],10% (active)
same,potentiation,[4],82% (active)
same,outcome,[5],inactive
same,outcome,[6],inactive
same,outcome,[7],inactive
same,outcome,[8],inactive
same,outcome,[9],inactive
same,outcome,[10],inactive
same,outcome,[11],inactive
same,outcome,[12],inactive
same,outcome,[13],inactive
same,outcome,[14],inactive
same,potentiation,[15],81.3% (active)
same,outcome,[16],inactive
same,outcome,[17],inactive
Cc1ccc(C(=O)C[n+]2cccc3cc(C)ccc32)cc1,outcome,[1],inactive
same,outcome,[2],inactive
same,outcome,[3],inactive
same,outcome,[4],inactive
same,outcome,[5],inactive
same,outcome,[6],inactive
same,outcome,[7],inactive
same,outcome,[8],inactive
same,outcome,[9],inactive
same,outcome,[10],inactive
same,outcome,[11],inactive
same,outcome,[12],inactive
same,outcome,[13],inactive
same,outcome,[14],inactive
same,outcome,[15],inactive
same,outcome,[16],inactive
same,outcome,[17],inactive
CCOc1ccccc1NC(=O)CN(c1ccc(OC)cc1)S(=O)(=O)c1c(C)[nH]c(=O)[nH]c1=O,outcome,[1],inactive
same,outcome,[2],inactive
same,outcome,[3],inactive
same,outcome,[4],inactive
same,outcome,[5],inactive
same,outcome,[6],inactive
same,outcome,[7],inactive
same,outcome,[8],inactive
same,outcome,[9],inactive
same,outcome,[10],inactive
same,outcome,[11],inactive
same,outcome,[12],inactive
same,outcome,[13],inactive
same,outcome,[14],inactive
same,potentiation,[15],16.4% (active)
same,outcome,[16],inactive
same,outcome,[17],inactive
COC(=O)c1ccc(/C=N/N2CCN(Cc3ccc(C)cc3C)CC2)cc1,outcome,[1],inactive
same,outcome,[2],inactive
same,potentiation,[3],6% (active)
same,potentiation,[4],22% (active)
same,outcome,[5],inactive
same,outcome,[6],inactive
same,outcome,[7],inactive
same,outcome,[8],inactive
same,outcome,[9],inactive
same,outcome,[10],inactive
same,outcome,[11],inactive
same,outcome,[12],inactive
same,outcome,[13],inactive
same,outcome,[14],inactive
same,potentiation,[15],28.6% (active)
same,outcome,[16],inactive
same,outcome,[17],inactive
O=C(c1ccccc1F)N1CCN(c2ccc([N+](=O)[O-])c3cccnc23)CC1,outcome,[1],inactive
same,outcome,[2],inactive
same,outcome,[3],inactive
same,potentiation,[4],18% (active)
same,outcome,[5],inactive
same,outcome,[6],inactive
same,outcome,[7],inactive
same,outcome,[8],inactive
same,outcome,[9],inactive
same,outcome,[10],inactive
same,outcome,[11],inactive
same,outcome,[12],inactive
same,outcome,[13],inactive
same,outcome,[14],inactive
same,potentiation,[15],16.5% (active)
same,outcome,[16],inactive
same,outcome,[17],inactive
CCN(CC)c1ccc(/C=N/NC(=O)CNC(=O)c2ccccn2)cc1,outcome,[1],inactive
same,outcome,[2],inactive
same,outcome,[3],inactive
same,outcome,[4],inactive
same,outcome,[5],inactive
same,outcome,[6],inactive
same,outcome,[7],inactive
same,outcome,[8],inactive
same,outcome,[9],inactive
same,outcome,[10],inactive
same,outcome,[11],inactive
same,outcome,[12],inactive
same,outcome,[13],inactive
same,outcome,[14],inactive
same,outcome,[15],inactive
same,outcome,[16],inactive
same,outcome,[17],inactive
CCOC(=O)c1ccc(N=C2C(=S)N(c3ccc(C(=O)OCC)cc3)C(=N)N2/N=C/c2ccccc2)cc1,outcome,[1],inactive
same,outcome,[2],inactive
same,outcome,[3],inactive
same,outcome,[4],inactive
same,outcome,[5],inactive
same,outcome,[6],inactive
same,outcome,[7],inactive
same,outcome,[8],inactive
same,outcome,[9],inactive
same,outcome,[10],inactive
same,outcome,[11],inactive
same,outcome,[12],inactive
same,outcome,[13],inactive
same,outcome,[14],inactive
same,outcome,[15],inactive
same,outcome,[16],inactive
same,outcome,[17],inactive
Cc1[nH]n2c(=O)c3c(nc2c1-c1ccccc1)CCC3,outcome,[1],inactive
same,outcome,[2],inactive
same,outcome,[3],inactive
same,outcome,[4],inactive
same,inhibition,[5],76% (active)
same,outcome,[6],inactive
same,outcome,[7],inactive
same,outcome,[8],inactive
same,outcome,[9],inactive
same,outcome,[10],inactive
same,outcome,[11],inactive
same,outcome,[12],inactive
same,outcome,[13],inactive
same,outcome,[14],inactive
same,outcome,[15],inactive
same,outcome,[16],inactive
same,outcome,[17],inactive
CC1(C)CC(=O)C(C=NCCN2CCN(C(=O)CCl)CC2)=C(O)C1,outcome,[1],inactive
same,outcome,[2],inactive
same,outcome,[3],inactive
same,outcome,[4],inactive
same,outcome,[5],inactive
same,outcome,[6],inactive
same,outcome,[7],inactive
same,outcome,[8],inactive
same,outcome,[9],inactive
same,outcome,[10],inactive
same,outcome,[11],inactive
same,outcome,[12],inactive
same,outcome,[13],inactive
same,outcome,[14],inactive
same,outcome,[15],inactive
same,outcome,[16],inactive
same,outcome,[17],inactive
C=CCNC(=S)N1CCN(CCN=Cc2c(C)[nH]n(-c3ccc([N+](=O)[O-])cc3)c2=O)CC1,outcome,[1],inactive
same,outcome,[2],inactive
same,outcome,[3],inactive
same,outcome,[4],inactive
same,outcome,[5],inactive
same,outcome,[6],inactive
same,outcome,[7],inactive
same,outcome,[8],inactive
same,outcome,[9],inactive
same,outcome,[10],inactive
same,outcome,[11],inactive
same,outcome,[12],inactive
same,outcome,[13],inactive
same,outcome,[14],inactive
same,outcome,[15],inactive
same,outcome,[16],inactive
same,outcome,[17],inactive
CCN(CC)CCCN(C(=O)c1cccs1)c1nc(-c2ccc(OC)cc2)cs1,outcome,[1],inactive
same,outcome,[2],inactive
same,outcome,[3],inactive
same,outcome,[4],inactive
same,outcome,[5],inactive
same,outcome,[6],inactive
same,outcome,[7],inactive
same,outcome,[8],inactive
same,outcome,[9],inactive
same,outcome,[10],inactive
same,outcome,[11],inactive
same,outcome,[12],inactive
same,outcome,[13],inactive
same,outcome,[14],inactive
same,outcome,[15],inactive
same,outcome,[16],inactive
same,outcome,[17],inactive
O=[N+]([O-])c1ccc(C[n+]2cccc(O)c2)cc1,outcome,[1],inactive
same,outcome,[2],inactive
same,outcome,[3],inactive
same,outcome,[4],inactive
same,outcome,[5],inactive
same,outcome,[6],inactive
same,outcome,[7],inactive
same,outcome,[8],inactive
same,outcome,[9],inactive
same,outcome,[10],inactive
same,activation,[11],28.5% (active)
same,outcome,[12],inactive
same,outcome,[13],inactive
same,outcome,[14],inactive
same,outcome,[15],inactive
same,outcome,[16],inactive
same,outcome,[17],inactive
O=C(CC1CCCCC1)c1c(O)c2ccccc2oc1=O,activation,[1],151% (active)
same,outcome,[2],inactive
same,outcome,[3],inactive
same,outcome,[4],inactive
same,outcome,[5],inactive
same,outcome,[6],inactive
same,outcome,[7],inactive
same,outcome,[8],inactive
same,outcome,[9],inactive
same,outcome,[10],inactive
same,activation,[11],33.5% (active)
same,outcome,[12],inactive
same,activation,[13],62.5% (active)
same,outcome,[14],inactive
same,outcome,[15],inactive
same,activation,[16],30.8% (active)
same,outcome,[17],inactive
CN1CCN(c2ccc(Cl)cc2NC(=O)/C=C/c2cccc(F)c2)CC1,outcome,[1],inactive
same,outcome,[2],inactive
same,potentiation,[3],11% (active)
same,outcome,[4],inactive
same,outcome,[5],inactive
same,outcome,[6],inactive
same,outcome,[7],inactive
same,outcome,[8],inactive
same,outcome,[9],inactive
same,outcome,[10],inactive
same,outcome,[11],inactive
same,outcome,[12],inactive
same,outcome,[13],inactive
same,outcome,[14],inactive
same,potentiation,[15],41.1% (active)
same,outcome,[16],inactive
same,outcome,[17],inactive
CCCCc1nc(N2CCOCC2)c(C#N)c2c1CCCC2,outcome,[1],inactive
same,outcome,[2],inactive
same,outcome,[3],inactive
same,outcome,[4],inactive
same,outcome,[5],inactive
same,outcome,[6],inactive
same,outcome,[7],inactive
same,outcome,[8],inactive
same,outcome,[9],inactive
same,outcome,[10],inactive
same,outcome,[11],inactive
same,outcome,[12],inactive
same,outcome,[13],inactive
same,inhibition,[14],36.5% (active)
same,outcome,[15],inactive
same,outcome,[16],inactive
same,outcome,[17],inactive
